This excerpt belongs to a sample that is enriched for hits.
Pf Dd2 inh = Plasmodium falciparum Dd2 growth inhibition; P. falciparum Dd2 growth, SYBR Green, 72 h; Potency, µM (series often up to 28.9 µM), for the others: at the highest dose activity, negative = inhibition, actives largely listed as inhibitors; actives 4.3% (n = 120,000); AID 1347417; active = well fitted inhibition curve with a large enough effect;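 note: plate controls were DMSO vehicle for no effect and reference drug for full effect; nearly all actives have a fitted effect of over 65% in size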
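Readout: SYBR Green fluorescence, 485 nm excitation, 535 nm emission, after ~16 h lysis at 37C. Before that, Dd2-infected red cells (2.5% hematocrit) grew 72 h with compound, 29 uM top final concentration.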
Numbers without * were called inactive; i = inactive; [ ] = another dose, or the depositor's remark. Potency is the fitted concentration of half-maximal effect.

SMILES	Pf Dd2 inh
Cc1noc(-c2cn(C3CCN(C(=O)c4cccc(Br)c4)CC3)nn2)n1	-23.2%
CC(=O)Nc1ccc(CN2CCC(c3nc4ccc(F)cc4c(=O)[nH]3)CC2)cc1	-22.9%
COc1ccc(C(=O)Nc2cc(C(C)C)c(O)c(S(=O)(=O)c3ccc(OC)cc3)c2C)cc1	i
CCc1nnc(CN2CCC(N3CCCC(C(=O)N4CCOCC4)C3)CC2)o1 (stereo unspecified)	6.1%
COCCOCC(=O)N1[C@@H]2CC[C@H]1CC(NC(=O)c1ccc(F)cc1)C2 (stereo partly specified)	10.1%
CCOc1ccc(NC(=O)C2CCCN(c3nnc(C)c4c(C)n(-c5ccccc5)nc34)C2)cc1 (stereo unspecified)	5.9%
O=C(Nc1cccc(C(F)(F)F)c1)N[C@H]1CO[C@H]2[C@@H]1OC[C@H]2OC(=O)Nc1ccccc1	-27.4%
COc1cc(C2c3c(-c4c(C)cc(C)cc4O)n[nH]c3C(=O)N2CCO)cc(OC)c1OC (stereo unspecified)	i
O=C(c1n[nH]c2ccccc12)N1CCC(N2C(=O)C(OCC3CC3)C23CCCCC3)CC1 (stereo unspecified)	4.47µM*
Cc1noc([C@@H]2CC(F)(F)CN2C(=O)c2coc(C)n2)n1	30.9%
O[C@@H]1CC(CNCc2ccc(F)cc2)(COc2ccc(C(F)(F)F)cn2)C[C@@H]1O (stereo partly specified)	3.98µM*
COC(=O)c1ccc(Cn2nnc3c(=O)[nH]c(C4CCCN(S(=O)(=O)c5ccccc5)C4)nc32)cc1 (stereo unspecified)	-21.6%
Cc1ccc(N2CCN(C(=O)[C@@]34CCCC[C@H]3N(C)C(=O)CC4)CC2)cc1	10.3%
FC(F)Oc1ccccc1CN1CCCC(Nc2ccccc2)C1 (stereo unspecified)	i
CC(C)c1noc(CC2CCN(C(=O)c3ccc(N(C)C)cc3)CC2)n1	-0.3%
COc1ccc(-c2cn(C)c(=O)n3cc(COc4ccc(Cl)cc4)nc23)c(C)c1	i
COC(=O)[C@@H](Cc1c[nH]c2ccccc12)NC(=O)[C@@H]1CN(C(=O)c2cccnc2)CCN1C(=O)NC(C)C	4.6%
O=C1CCN(Cc2ccncc2)CCCC(c2nc(-c3cccnc3)no2)CCN1 (stereo unspecified)	-15.3%
COCCN1C[C@H]2CN(C(=O)c3ccno3)CCN2C1=O	-13.2%[44.1 µM]
Cc1ccccc1-c1cc(C(=O)NCc2cccnc2)c2c(c1)ncn2C	i
COc1ccccc1-c1nn2c(=O)cc(CN3CCN(S(=O)(=O)c4ccc(C)cc4)CC3)nc2s1	9.1%
COc1ccc(CNC(=O)CCS(=O)(=O)c2cc(Br)cc3c2N(C(C)=O)C(C)C3)cc1 (stereo unspecified)	3.5%
N#Cc1cccc(CN2CCC(c3nc4ccc(F)cc4c(=O)[nH]3)CC2)c1	1.9%
COc1ccc(C(=O)N2CCC(c3n[nH]c(=O)n3Cc3ccc(F)cc3)CC2)cn1	i
O=C1c2c(nc(CNCc3cnccn3)n2Cc2ccccc2)NCCN1Cc1cccc(Cl)c1	2.24µM*
SMILES	Pf Dd2 inh
COC(=O)c1cccc(C(=O)N2CCC(Cc3nc(-c4ccc(F)cc4)no3)CC2)c1	10µM*
Cc1ncc2n1C(=O)N(C1CCN(Cc3cccnc3)CC1)C2	12.7%[44.1 µM]
CCN1CCC2(Cc3ccccc3CN(C(=O)Cc3ccc(O)cc3)C2)C1 (stereo unspecified)	-21.0%
COCCOC1CCN(C(=O)c2c[nH]c3ccccc23)CC1	19.8%
O=C(c1ccc(Cl)cc1)N1CC2(CCN(C3CCCCC3)C2)Cc2ccccc21 (stereo unspecified)	10µM*
CCOc1ccccc1CN1CCC2(CCN([S+](=O)([O-])c3cccc(C(F)(F)F)c3)CC2)Oc2ccccc21	8.91µM*
COC(=O)CCNC(=O)C1c2ccccc2C(=O)N(CC(C)C)C12CCCCC2 (stereo unspecified)	-15.8%
COc1ccc(F)cc1S(=O)(=O)N1C[C@@H](F)C[C@H]1C(=O)N1CCc2ccccc2C1	i
Cc1cccc(NC(=O)CSc2nc3c([nH]c4ccccc43)c(=O)n2C)c1	3.7%
O=C(Cc1ccc(Cl)cc1)N1CCC(n2cc(-c3nc(-c4ccccc4)no3)nn2)CC1	2µM*
Cc1cccc(OCC(=O)N2CCC3(CC2)NC(=O)N(c2cccc(F)c2)N3)c1	-7.2%
CCOC(=O)c1c(C)oc2nc(C)nc(N3CCN(c4ccc(C)cc4C)CC3)c12	0.5%
CN(C)C1(CNC(=O)c2ccc(OC3CCN(C(=O)C4CC4)CC3)cc2)CCCCC1	-16.6%
CCn1nccc1C(=O)N1CC(Oc2ccccc2-c2nc(CCOC)no2)C1	4.47µM*
COC[C@@H]1CN(C(=O)c2ccc(OC)c(F)c2)C[C@H]1C(N)=O	17.4%
Cc1cc(C)n(CCC(=O)N2CCC(N3C[C@H](O)C[C@H]3C(=O)NC3CCCCC3)CC2)n1	-24.4%
Cc1nc(CN2CCC3(CC2)CC(c2ccccc2)C(=O)N(C2CC2)C3)no1 (stereo unspecified)	-13.7%
CC(C)CN1CC2(CCN(C(=O)c3cc(-c4ccccc4)nn3C)CC2)CC1=O	-19.4%
COc1ccc2c(c1)-c1nc(NC(=O)c3cc(OC)c(OC)c(OC)c3)sc1CC2	5.01µM*
N#Cc1cccc(NC(=S)N[C@H]2CO[C@H]3[C@@H]2OC[C@@H]3n2nnnc2Oc2cccc(N3CCOCC3)c2)c1	8.91µM*
CCc1nc(C)c(C(=O)N[C@H]2[C@@H]3CCO[C@@H]3[C@@H]2C2CCCC2)o1	-1.0%
O=C(O)COc1ccc(-c2nccc3c2C(=O)N(Cc2c[nH]c4ccccc24)CC(COc2ccccc2)O3)cc1 (stereo unspecified)	i
O=C(N[C@H]1CCN2C(=O)c3ccc(Cl)cc3NC(=O)[C@H]12)c1cccs1	-17.7%[44.1 µM]
CC(C)NC(=O)C[C@@H]1C[C@H]2O[C@H](CNCc3ccccc3C(F)(F)F)[C@@H](O)[C@H]2O1	18.8%[44.1 µM]
Cc1ccc(-n2nc(C)c3c(C(=O)O)cc(C)nc32)cc1	5.1%
SMILES	Pf Dd2 inh
CCc1ccc(C(=O)CC2(O)C(=O)N(Cc3ccc(C)cc3)c3ccccc32)cc1 (stereo unspecified)	-21.9%
O=C1CC(c2ccccc2)N(Cc2ccncc2)CCCN(C(=O)CN2CCCC2=O)CCN1 (stereo unspecified)	i
COc1cc(OC)cc(C(=O)Nc2ccc3nc4c(c(Nc5ccc(OC)c(OC)c5)c3c2)CCCC4)c1	-0.1%
C[C@@H](NC(=O)c1ccccc1)c1onc(-c2cccnc2)c1C(=O)O	-4.7%[44.1 µM]
COCCN1CCC(CN(Cc2ccncc2)C(=O)c2cnco2)CC1	14.4%
COc1ccccc1CN1CCc2nc(C(=O)Nc3ccccc3)oc2CC1	11.2µM*
CN1CCCCCCN(C(=O)NCc2ccccc2)[C@H]2CCC[C@H]2C1=O	-10.3%
CNc1ccc(OC2CCNCC2)nc1	18.4%
Cc1noc(C)c1[S+](=O)([O-])N1CCn2c(nn(-c3ccc(F)cc3F)c2=O)C1	14.6%
COc1ccc(CN2C(=O)[C@@H]3C[C@@H](O)CN3C3(CN(Cc4cnc5ccccc5c4)C3)C2=O)cc1	7.08µM*
CN1CCC(N2CCOC[C@H]2c2ncc(C(C)(C)C)[nH]2)CC1	9.1%[44.1 µM]
CC12CN3CC(C)(CN(C1)C3c1ccc(OCc3ccccc3)cc1)C2=O (stereo unspecified)	23.2%
COc1cccc(-c2nc(N3CCOCC3)cc3c2CN(CC(F)(F)F)C3=O)c1OC	-0.6%[44.1 µM]
COc1ccc(C(=O)N[C@H]2COC[C@H]2Cc2cc(C)no2)c(OC)n1	-9.7%
CCN(CC)S(=O)(=O)c1ccc2oc(C(=O)Nc3ccc(Br)cc3F)c(C)c2c1	1.1%
